Inconclusive results are not listed. The source made the active and inactive calls. How the source made its calls, unless noted: active means hit-call score of the fitted dose curve at least 0.9, where 1 is the maximum; inactive means score below 0.9.
What was measured:
[1] = CCTE_Harrill_HTTr_Apoptosis_MCF7: CCTE's 6-hour Apoptosis Assessment for the High-Throughput Transcriptomics (HTTr) Platform, in MCF-7 cells cultured in DMEM + 10% fetal bovine serum, Harrill Lab (AID 2284011)
Procedure, shortened: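 Apoptosis in MCF-7 cells grown in DMEM with 10% fetal bovine serum was scored after a six hour exposure by high content imaging of caspase-3/7 activation (CellEvent Caspase 3/7 Green), with DMSO serving as negative control and baseline.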

[2] = CCTE_Harrill_HTTr_CellCount_MCF7: CCTE's Cell Proliferation Assessment for the High-Throughput Transcriptomics (HTTr) Platform, Harrill Lab (AID 2284012; active means hit-call score of the fitted dose curve at least 0.9, where 1 is the maximum;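 further: count of Hoechst-stained nuclei per well by high-content imaging in MCF-7 cells; cells exposed to compound for six hours; intended direction is loss of nuclei count meaning fewer cells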)
Procedure, shortened: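 For this full-screen endpoint, MCF-7 cultures received eight compound dilutions for six hours. Well nuclei counts from Hoechst imaging were analyzed relative to DMSO.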

[3] = CCTE_Harrill_HTTr_Viability_MCF7: CCTE's 6-hour Cell Viability Assessment for the High-Throughput Transcriptomics (HTTr) Platform, in MCF-7 cells cultured in DMEM + 10% fetal bovine serum, Harrill Lab (AID 2284010)
Procedure, shortened: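 Eight-point concentration series, six-hour exposure. Propidium iodide exclusion imaged to assess membrane integrity as a cytotoxicity readout; bidirectional fitting was done with DMSO as negative control and activity baseline.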

| Structure (SMILES) | outcome [1] | outcome [2] | outcome [3] |
| --- | --- | --- | --- |
| CC(=O)[C@@]1(O)CC[C@H]2[C@@H]3CCC4=CC(=O)CC[C@]4(C)[C@H]3CC[C@@]21C | inactive | inactive | – |
| CCCCc1nc2cccnc2n1Cc1ccc(-c2ccccc2-c2nnn[nH]2)cc1 | inactive | – | – |
| CC1(C)C(=O)NC(=O)N1CO | inactive | – | – |
| CCCC[C@H]1CN(CC2CCOCC2)C(=O)OC12CCN(C1(C)CCN(C(=O)c3c(C)ncnc3C)CC1)CC2 | inactive | inactive | – |
| CCc1nc(N)nc(N)c1-c1ccc(Cl)cc1 | inactive | inactive | inactive |
| CC(=O)S[C@H](C(=O)N[C@H]1Cc2ccccc2[C@H]2CCC[C@@H](C(=O)O)N2C1=O)C(C)C | inactive | inactive | inactive |
| O=C1NC(=O)C(c2ccccc2)(c2ccccc2)N1 | inactive | inactive | – |
| CC(C)(C)c1ccccc1 | inactive | inactive | – |
| O=NO | inactive | inactive | inactive |
| COC(=O)CCC(=O)OC | inactive | inactive | inactive |
| O=C(O)c1cccnc1 | inactive | inactive | inactive |
| CCCCCCCC(=O)OC | inactive | – | – |
| CC(=O)CC(c1ccccc1)c1c(O)c2ccccc2oc1=O (configuration not stated) | inactive | inactive | inactive |
| O=C1c2c(O)cccc2Cc2cccc(O)c21 | inactive | inactive | inactive |
| CC(=O)O | inactive | inactive | inactive |
| O=C(O)CC(O)(CC(=O)O)C(=O)O | inactive | – | – |
| O=C1O[C@H]([C@H](O)CO)C(O)=C1O | inactive | – | – |
| O=[Si]=O | inactive | – | – |
| NC1CCCCC1 | inactive | inactive | inactive |
| COC(=O)CCCC(=O)OC | inactive | – | – |
| CO[C@@H]1COCC[C@@H]1N[C@@H]1CC[C@@](C(=O)N2CCc3ncc(C(F)(F)F)cc3C2)(C(C)C)C1 | inactive | – | – |
| CC(=O)OC1CC(C)OC(C)O1 (configuration not stated) | inactive | inactive | inactive |
| CS(=O)(=O)c1ccc([C@@H](C[C@H]2CCC(=O)C2)C(=O)Nc2cnccn2)cc1Cl | inactive | inactive | – |
| C=CCc1ccc(OC)c(OC)c1 | inactive | inactive | inactive |
| Cc1occc(=O)c1O | inactive | – | – |
| Cn1cnc2c1c(=O)[nH]c(=O)n2C | inactive | inactive | – |
| CC(COCC(C)OC(=O)c1ccccc1)OC(=O)c1ccccc1 (configuration not stated) | inactive | – | – |
| Cc1cn([C@H]2C=C[C@@H](CO)O2)c(=O)[nH]c1=O | inactive | inactive | – |
